Measurements from PubChem BioAssay AID1159580 (chemical genetic matrix, 2015).
Hit rate of the full screen: of about 5,500 compounds, about 2,000 (36%) were called active. Not shown: some 18% with an inconclusive outcome. Cut-off read from the data, not from the text of the source: active = normalized growth mostly below about 0.91 (no sharp cut-off); inconclusive = no clear call, values can overlap the other calls; inactive = mostly above about 0.92. The list shows a part of the results.

Assay: chemical genetic growth profiling, strain panel (AID 1159580);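 note: tested at 20 µM; growth read once vehicle control cultures reached saturation at 30 °C; 1 = growth at the plate median or of vehicle wells; lower values mean less growth of the strain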
Settings: growth OD

Measured: normalized growth

N#CCCN1C(=O)C2(OCCO2)c2ccccc21
inactive: S. cerevisiae deletion strains, locus YAL013W, strain DEP1, hits give low values 1.01 | S. cerevisiae deletion strains, locus YBR229C, strain ROT2, hits give low values 1.01 | S. cerevisiae deletion strains, locus YCL061C, strain MRC1, hits give low values 1 | S. cerevisiae deletion strains, locus YDL101C, strain DUN1, hits give low values 0.976 | S. cerevisiae deletion strains, locus YDR150W, strain NUM1, hits give low values 0.977 | S. cerevisiae deletion strains, locus YEL061C, strain CIN8, hits give low values 0.997 | S. cerevisiae deletion strains, locus YGR078C, strain PAC10, hits give low values 1 | S. cerevisiae deletion strains, locus YHR030C, strain SLT2, hits give low values 1 | S. cerevisiae deletion strains, locus YHR087W, strain rtc3, hits give low values 0.991 | S. cerevisiae deletion strains, locus YJL187C, strain SWE1, hits give low values 1 | S. cerevisiae deletion strains, locus YJR043C, strain POL32, hits give low values 1 | S. cerevisiae deletion strains, locus YJR075W, strain HOC1, hits give low values 1 | S. cerevisiae deletion strains, locus YLR039C, strain RIC1, hits give low values 1.02 | S. cerevisiae deletion strains, locus YLR058C, strain SHM2 (second series), hits give low values 1 | S. cerevisiae deletion strains, locus YLR085C, strain ARP6, hits give low values 1.02 | S. cerevisiae deletion strains, locus YLR262C, strain YPT6, hits give low values 1.02 | S. cerevisiae deletion strains, locus YML094W, strain GIM5, hits give low values 0.986 | S. cerevisiae deletion strains, locus YMR219W, strain ESC1, hits give low values 1.01 | S. cerevisiae deletion strains, locus YMR263W, strain SAP30, hits give low values 1.05 | S. cerevisiae deletion strains, locus YMR307W, strain GAS1, hits give low values 1.05 | S. cerevisiae deletion strains, locus YNL153C, strain GIM3, hits give low values 1.02 | S. cerevisiae deletion strains, locus YNL298W, strain CLA4 (second series), hits give low values 1 | S. cerevisiae deletion strains, locus YNL322C, strain KRE1, hits give low values 0.997 | S. cerevisiae deletion strains, locus YNR030W, strain Alg12, hits give low values 1 | S. cerevisiae deletion strains, locus YOL006C, strain TOP1, hits give low values 1.02 | S. cerevisiae deletion strains, locus YPL055C, strain LGE1, hits give low values 1.02 | S. cerevisiae deletion strains, locus YPL241C, strain CIN2, hits give low values 1.01 | S. cerevisiae deletion strains, locus YPR135W, strain CTF4, hits give low values 1.09 | S. cerevisiae strains, strain wild type, hits give low values 1.02
